Laboratory results: PubChem BioAssay
“And” between values parts separate entries of the source, which are not always exact repeats. Identical values can stand only once. The source made the active and inactive calls.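 How the source made its calls, unless noted: active means compound raises insulin release from rat beta cells at 5 mM glucose, no numeric limit stated; inactive means the rest.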

Columns and labels:
[1] = stimulators of nuclear beta-catenin in C2C12, primary screen, imaging, WNT3A-conditioned medium, mouse C2C12, NPC library (AID 1117326; in the data active means nuclear beta-catenin stimulation mostly above about 4.2%, no sharp cut-off; inactive means mostly below about 10%); details: stronger effect = higher value
[2] = stimulators of insulin release from INS-1E, primary screen, cell-based, 5 mM glucose, NPC library (AID 1117329); details: rat INS-1E insulin secretion, at 10 µM, stronger effect = higher value
[3] = growth inhibition of GSK3B-pretreated HCT116 cells – cell-based, CellTiter-Glo, 0.2 to 20 µM (AID 1117336;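 active means compounds lowering colon cancer cell viability after pretreatment blocking the GSK3B kinase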); details: HCT116 viability after GSK3B inhibitor, at 20 µM, stronger effect = higher value
[4] = glucagon-like peptide 1 release enhancers, primary assay, NCI-H716 cell line, NPC library (AID 1117341;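 active means compound raises GLP1 secretion from the human gut endocrine cells, with no numeric limit stated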); details: NCI-H716 cells, at 10 µM, stronger effect = higher value
[5] = HCT116 colon cancer cell growth inhibition, primary screen, CellTiter-Glo luminescence, NPC library (AID 1117342;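 active means compounds that lower survival of HCT116 colon cancer cells in the luminescence readout, no numeric limit stated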); details: at 20 µM (top of the series)
[6] = CellTiter-Glo luminescent readout of SW480 viability loss, NPC library primary (AID 1117343;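 active means compounds that lower viability of the colon cancer cells in the luminescence readout, with no numeric limit stated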); details: CellTiter-Glo luminescence; at 20 µM (top of the series) unless noted
[7] = decreased DLD-1 cellular survival, CellTiter-Glo luminescent readout, NPC compound collection, primary HTS (AID 1117346;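 active means compounds that lower survival of DLD-1 colon cancer cells in the luminescence readout, no cutoff given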); details: DLD-1 viability, CellTiter-Glo luminescence; at 20 µM (top of the series)
[8] = inhibition of endothelial tube formation, primary screen, imaging, VEGF stimulated, CD31 staining, tube area, NPC library (AID 1117340;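 active means compound that reduces growth-factor-driven endothelial tube area in a mixed cell culture, no cutoff stated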); details: VEGF-stimulated ADSC/ECFC co-culture, at 10 µM, stronger effect = higher value
[9] = molecular target: NAD(+) hydrolase SARM1 (Homo sapiens) (UniProt Q6SZW1); assay: SARM1 TIR NADase inhibitors, cell lysate, NAD-Glo luminescence (AID 1508614;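 active means compound whose remaining NAD level is above about 45 nM, limit read from the data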); details: SAM-TIR HEK293T lysate NADase, at 1 µM, stronger effect = higher value
Chain of NAD(+) hydrolase SARM1 (Homo sapiens) (Q6SZW1 whole entry, looked up, the tested form may be a part): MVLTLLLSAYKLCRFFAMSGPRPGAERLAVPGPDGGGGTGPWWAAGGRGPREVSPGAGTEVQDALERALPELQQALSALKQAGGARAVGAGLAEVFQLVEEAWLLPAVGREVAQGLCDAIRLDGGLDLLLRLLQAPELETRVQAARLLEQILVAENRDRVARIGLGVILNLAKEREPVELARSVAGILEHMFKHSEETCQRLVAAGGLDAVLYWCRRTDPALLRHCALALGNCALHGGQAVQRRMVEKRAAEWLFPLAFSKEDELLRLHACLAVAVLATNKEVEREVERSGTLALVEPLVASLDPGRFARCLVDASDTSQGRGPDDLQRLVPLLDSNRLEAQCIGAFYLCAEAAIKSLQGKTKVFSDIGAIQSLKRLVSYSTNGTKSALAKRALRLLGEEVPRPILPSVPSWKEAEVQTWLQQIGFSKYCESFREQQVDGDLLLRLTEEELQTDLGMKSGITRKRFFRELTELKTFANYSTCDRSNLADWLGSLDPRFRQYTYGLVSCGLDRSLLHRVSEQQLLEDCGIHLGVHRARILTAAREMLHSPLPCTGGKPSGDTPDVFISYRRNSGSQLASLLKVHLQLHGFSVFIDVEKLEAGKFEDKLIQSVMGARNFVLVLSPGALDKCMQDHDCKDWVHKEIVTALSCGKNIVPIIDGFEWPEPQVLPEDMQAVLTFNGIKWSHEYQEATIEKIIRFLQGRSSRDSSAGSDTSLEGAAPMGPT

[10] = molecular target: Mitogen-activated protein kinase 7 (Homo sapiens) (UniProt Q13164); assay: ERK5 transactivation activators in reporter cells, primary screen, cell-based, HTS (AID 1508626;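 active means luciferase signal above three times the same-plate solvent-only control wells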;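 further: luciferase driven by Gal4-ERK5 fusion binding five Gal4 sites before minimal TATA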); details: HeLa Gal4-ERK5 transactivation, 18 h, at 5 µM, stronger effect = higher value
Chain of Mitogen-activated protein kinase 7 (Homo sapiens) (Q13164 whole entry, looked up, the tested form may be a part): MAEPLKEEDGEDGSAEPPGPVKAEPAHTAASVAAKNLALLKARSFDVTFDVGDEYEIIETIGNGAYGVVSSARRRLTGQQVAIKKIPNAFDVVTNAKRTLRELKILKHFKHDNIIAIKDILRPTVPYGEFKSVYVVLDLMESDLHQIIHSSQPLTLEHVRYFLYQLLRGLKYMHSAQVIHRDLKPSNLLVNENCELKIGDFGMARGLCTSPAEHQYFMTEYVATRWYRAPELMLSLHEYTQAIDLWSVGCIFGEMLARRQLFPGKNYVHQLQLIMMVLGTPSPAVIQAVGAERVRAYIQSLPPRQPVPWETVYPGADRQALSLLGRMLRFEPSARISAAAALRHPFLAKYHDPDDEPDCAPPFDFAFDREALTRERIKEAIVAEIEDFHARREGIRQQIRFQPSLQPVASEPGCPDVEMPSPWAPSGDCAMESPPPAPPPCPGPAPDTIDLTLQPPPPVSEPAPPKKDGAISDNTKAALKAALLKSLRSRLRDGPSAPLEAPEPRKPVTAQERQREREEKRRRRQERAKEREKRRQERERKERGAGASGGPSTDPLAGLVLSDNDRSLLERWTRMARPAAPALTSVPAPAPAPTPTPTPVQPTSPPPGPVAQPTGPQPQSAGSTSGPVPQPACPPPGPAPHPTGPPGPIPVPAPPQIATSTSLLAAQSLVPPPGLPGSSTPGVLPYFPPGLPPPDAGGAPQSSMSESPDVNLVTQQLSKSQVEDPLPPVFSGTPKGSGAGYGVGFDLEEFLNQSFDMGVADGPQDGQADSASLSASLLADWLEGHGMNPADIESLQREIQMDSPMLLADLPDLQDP

[11] = LFS_MB_P medulloblastoma growth inhibition, cell-based, chromothripsis tumors, cisplatin or BGB combos (AID 1671449; in the data active means inhibition above about 80%;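 further: cells exposed for 96 hours; 0% = vehicle DMSO and 100% = killing by high DMSO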); details: LFS_MB_P medulloblastoma cells
[12] = HDN33 neuroblastoma growth inhibition, cell-based, chromothripsis tumors, cisplatin or BGB combos (AID 1671450; in the data active means inhibition above about 80%;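 further: cells exposed to compound for four days; 0% = vehicle DMSO and 100% = cell killing by high DMSO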); details: HDN33 neuroblastoma cells, stronger effect = higher value
[13] = ICB984 medulloblastoma cell growth inhibition, synergistic combos for chromothripsis tumors, cisplatin or BGB combos (AID 1671451; call rule not given here;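 further: cells exposed for 96 hours before readout; 0% = vehicle DMSO and 100% = killing by high DMSO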); details: ICB984 medulloblastoma cells, drug combinations, stronger effect = higher value
[14] = sensitizers of A549 cells to miR-34 induction, primary screen, imaging, A549 dox-inducible miR-34, nuclei and caspase counts (AID 1347080;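 active means compounds whose cell count with miR-34 switched on is under 0.7 times the count with it off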); details: A549 miR-34 inducible, Hoechst nuclei count, 48 h
[15] = survival rescue of mitochondrial mutant cells in low glucose, primary screen, MELAS cybrids, Rieske KO mouse fibroblasts, CellTiter-Glo (AID 1508586;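 active means mean z-score across replicates of 1.96 or higher in either the MELAS or the Rieske mutant cell line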;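 further: z relative to plate mean and SD of compound and empty wells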)

Cc1cc(-c2ccc(N=Nc3c(S(=O)(=O)O)cc4cc(S(=O)(=O)O)cc(N)c4c3O)c(C)c2)ccc1N=Nc1c(S(=O)(=O)O)cc2cc(S(=O)(=O)O)cc(N)c2c1O
nuclear beta-catenin stimulation ([1]; at 10 µM): -3.5% (inactive)
nuclear beta-catenin stimulation ([1]; stimulation, at 2 µM): -1.8%
insulin secretion stimulation [2]: 2.95% (inactive)
viability decrease [3]: 35.2% (inactive)
GLP1 secretion stimulation [4]: -8.7% (inactive)
inhibition of viability [5]: 22.2% (inactive)
viability decrease (inhibition) [6]: 37.9% (inactive)
viability decrease (inhibition) [7]: 23.9% (inactive)

CCCCC(=O)O[C@]1(C(=O)CO)CC[C@H]2[C@@H]3CCC4=CC(=O)CC[C@]4(C)[C@H]3[C@@H](O)C[C@@]21C
nuclear beta-catenin stimulation ([1]; at 10 µM): -1.9% (inactive)
nuclear beta-catenin stimulation ([1]; stimulation, at 2 µM): 0.1%
insulin secretion stimulation [2]: 1.5% (inactive)
viability decrease [3]: -12.8% (inactive)
tube area decrease [8]: -17.7% (inactive)
GLP1 secretion stimulation [4]: -1.5% (inactive)
inhibition of viability [5]: 7.7% (inactive)
viability decrease (inhibition) [6]: 6.4% (inactive)
viability decrease (inhibition) [7]: -15.9% (inactive)
remaining NAD [9]: 10 nM (inactive)
luciferase signal [10]: 72 AU (inactive)

C[C@]12CCC(=O)C=C1CC[C@H]1[C@@H]3CC[C@](O)(C(=O)CO)[C@@]3(C)C[C@H](O)[C@@]12F
nuclear beta-catenin stimulation ([1]; at 10 µM): -2.1% (inactive)
nuclear beta-catenin stimulation ([1]; stimulation, at 2 µM): -2.1%
insulin secretion stimulation [2]: 0.3% (inactive)
viability decrease [3]: -81.6% (inactive)
tube area decrease [8]: 10.3% (inactive)
GLP1 secretion stimulation [4]: 0.3% (inactive)
inhibition of viability [5]: -8.17% (inactive)
viability decrease (inhibition) [6]: -20% (inactive)
viability decrease (inhibition) [7]: -2% (inactive)

Cc1ccc2nc(N)[nH]c(=O)c2c1Sc1ccncc1
nuclear beta-catenin stimulation ([1]; at 10 µM): 63.4% (active)
nuclear beta-catenin stimulation ([1]; stimulation, at 2 µM): 61.7%
insulin secretion stimulation [2]: 1.1% (inactive)
viability decrease [3]: 94.2% (active)
tube area decrease [8]: 50.9% (active)
GLP1 secretion stimulation [4]: 1.3% (inactive)
inhibition of viability [5]: 81.5% (active)
viability decrease (inhibition) [6]: 78.8% (active)
viability decrease (inhibition) [7]: 42.1% (inactive)
inhibition ([11]; at 0.5 µM, stronger effect = higher value): 15.7% (inactive)
inhibition ([11]; measured here: combination with BGB IC20, at 0.005 µM): -4.28%
inhibition ([11]; measured here: combination with BGB IC40, at 0.005 µM): -17.9%
inhibition ([11]; measured here: combination with BGB IC40, at 0.05 µM): -6.64%
inhibition ([11]; measured here: combination with cisplatin, at 0.5 µM, stronger effect = higher value): 12.2%
inhibition ([11]; measured here: combination with cisplatin, at 5 µM, stronger effect = higher value): -5.06%
inhibition ([12]; BGB combo, at 5 µM): 21.4%
inhibition ([12]; at 0.5 µM): -26.6% (inactive)
inhibition ([12]; cisplatin combo, at 5 µM): 28.1%
inhibition ([12]; measured here: with BGB IC20 combination, at 0.5 µM): -32.4%
inhibition ([12]; measured here: with cisplatin IC20 combination, at 0.5 µM): -14.7%
inhibition ([12]; single agent, at 5 µM): 43.4%
inhibition ([13]; BGB IC20 combo, at 0.005 µM): -27.9%
inhibition ([13]; BGB IC40 combo, at 0.005 µM): -29.4%
inhibition ([13]; BGB IC40 combo, at 0.05 µM): -15.3%
inhibition ([13]; at 0.5 µM): -23.3% (inactive)
inhibition ([13]; cisplatin combo, at 0.05 µM): -21.2%
inhibition ([13]; cisplatin combo, at 0.5 µM): -25.7%
inhibition ([13]; cisplatin combo, at 5 µM): -19.8%
inhibition ([13]; measured here: 5 uM single agent, at 5 µM): -37.5%

OC[C@@H](O)[C@@H](O)[C@H](O)[C@H](O)CO
nuclear beta-catenin stimulation ([1]; at 10 µM): 0.7% (inactive)
nuclear beta-catenin stimulation ([1]; stimulation, at 2 µM): 0.6%
insulin secretion stimulation [2]: -2% (inactive)
viability decrease [3]: -4.45% (inactive)
tube area decrease [8]: 4.3% (inactive)
GLP1 secretion stimulation [4]: 1.1% (inactive)
inhibition of viability [5]: -9.6% (inactive)
viability decrease (inhibition) [6]: 40.5% (inactive)
viability decrease (inhibition) [7]: 8.25% (inactive)
remaining NAD [9]: 10 nM (inactive)

CCCC(=O)O[C@]1(C(=O)CO)CC[C@H]2[C@@H]3CCC4=CC(=O)CC[C@]4(C)[C@H]3[C@@H](O)C[C@@]21C
nuclear beta-catenin stimulation ([1]; at 10 µM): 0.1% (inactive)
nuclear beta-catenin stimulation ([1]; stimulation, at 2 µM): 1.4%
insulin secretion stimulation [2]: 1.4% (inactive)
viability decrease [3]: -45.5% (inactive)
tube area decrease [8]: 18.3% (inactive)
GLP1 secretion stimulation [4]: 3.7% (inactive)
inhibition of viability [5]: 24.2% (inactive)
viability decrease (inhibition) [6]: 19.8% (inactive)
viability decrease (inhibition) [7]: 1% (inactive)
remaining NAD [9]: 10 nM (inactive)
luciferase signal [10]: 148 AU (inactive)

COc1ccc2c(c1)c1c3n2CCN(C)C3=NCC1
nuclear beta-catenin stimulation ([1]; at 10 µM): 1.3% (inactive)
nuclear beta-catenin stimulation ([1]; stimulation, at 2 µM): 0.5%
insulin secretion stimulation [2]: 1.05% (inactive)
GLP1 secretion stimulation [4]: 6.4% (inactive)

Cc1c(C)n(CCN(C)C)c2ccc(C(=O)OCCN(C)C)cc12
nuclear beta-catenin stimulation ([1]; at 10 µM): 1.1% (inactive)
nuclear beta-catenin stimulation ([1]; stimulation, at 2 µM): 14.1%
insulin secretion stimulation [2]: 0.4% (inactive)
viability decrease [3]: 41.2% (inactive)
inhibition of viability [5]: 27.7% (inactive)
viability decrease (inhibition) [6]: 71.7% (active)
viability decrease (inhibition) [7]: 0.9% (inactive)

CC(=C(CCOC(=O)C(C)C)SSC(CCOC(=O)C(C)C)=C(C)N(C=O)Cc1cnc(C)nc1N)N(C=O)Cc1cnc(C)nc1N
nuclear beta-catenin stimulation ([1]; at 10 µM): -0.6% (inactive)
nuclear beta-catenin stimulation ([1]; stimulation, at 2 µM): 4.5%
insulin secretion stimulation [2]: 31.5% (active)
viability decrease [3]: 20.6% (inactive)
inhibition of viability [5]: 30.9% (inactive)
viability decrease (inhibition) [6]: -6.3% (inactive)
viability decrease (inhibition) [7]: -3.9% (inactive)

O=C(O)C(S)C(S)C(=O)O (stereo unspecified)
nuclear beta-catenin stimulation ([1]; at 10 µM): 2.3% (inactive)
nuclear beta-catenin stimulation ([1]; stimulation, at 2 µM): 0.8%
insulin secretion stimulation [2]: 1.3% (inactive)
viability decrease [3]: -17% (inactive)
tube area decrease [8]: 14% (inactive)
GLP1 secretion stimulation [4]: 6.2% (inactive)
inhibition of viability [5]: -11.3% (inactive)
viability decrease (inhibition) [6]: -31.1% (inactive)
viability decrease (inhibition) [7]: -4.5% (inactive)
luciferase signal [10]: 96 AU (inactive)

CN(C)CCCO[C@@H]1[C@H]2OC(C)(C)O[C@H]2O[C@@H]1C(O)CO (stereo partly specified)
nuclear beta-catenin stimulation ([1]; at 10 µM): -2% (inactive)
nuclear beta-catenin stimulation ([1]; stimulation, at 2 µM): -1%
insulin secretion stimulation [2]: 0.9% (inactive)
viability decrease [3]: 24.4% (inactive)
tube area decrease [8]: -18.7% (inactive)
GLP1 secretion stimulation [4]: 0.3% (inactive)
inhibition of viability [5]: 55.2% (active)
viability decrease (inhibition) [6]: 13.2% (inactive)
viability decrease (inhibition) [7]: 66.4% (active)

c1ccc2ccccc2c1
nuclear beta-catenin stimulation ([1]; at 10 µM): 0.7% (inactive)
nuclear beta-catenin stimulation ([1]; stimulation, at 2 µM): 7.8%
insulin secretion stimulation [2]: 6.8% (inactive)
viability decrease [3]: 13.1% (inactive)
inhibition of viability [5]: 14.8% (inactive)
viability decrease (inhibition) [6]: -4.5% (inactive)
viability decrease (inhibition) [7]: 4.2% (inactive)

O=C(O)CCCCC(=O)O
nuclear beta-catenin stimulation ([1]; at 10 µM): 0.3% (inactive)
nuclear beta-catenin stimulation ([1]; stimulation, at 2 µM): -0.9%
insulin secretion stimulation [2]: -0.6% (inactive)
viability decrease [3]: -6.5% (inactive)
tube area decrease [8]: -7.7% (inactive)
GLP1 secretion stimulation [4]: 1.4% (inactive)
inhibition of viability [5]: -4.8% (inactive)
viability decrease (inhibition) [6]: 25% (inactive)
viability decrease (inhibition) [7]: 11.8% (inactive)
remaining NAD [9]: 10 nM (inactive)

O=C(O)c1cc(N=Nc2ccc(O)c(C(=O)O)c2)ccc1O
nuclear beta-catenin stimulation ([1]; at 10 µM): 1.3% (inactive)
nuclear beta-catenin stimulation ([1]; stimulation, at 2 µM): 8.5%
insulin secretion stimulation [2]: 0.9% (inactive)
viability decrease [3]: 15.9% (inactive)
inhibition of viability [5]: 20.6% (inactive)
viability decrease (inhibition) [6]: -10.4% (inactive)
viability decrease (inhibition) [7]: 18.3% (inactive)
fold change ([14]; stronger effect = lower value, cell number ratio, induced over uninduced): 0.936 (inactive) and 1.24 (inactive)
fold change ([14]; measured here: relative caspase fold change +Dox/-Dox): 0.766 and 0.877
cell count ([14]; measured here: total cells with miR-34 induction, stronger effect = lower value): 9060 and 9000
cell count ([14]; measured here: total cells without miR-34 induction): 9680 and 7270
z-score ([15]; MELAS cybrid survival, CellTiter-Glo 48 h, stronger effect = higher value): -0.277 (inactive)
z-score ([15]; Rieske KO mouse fibroblast survival, CellTiter-Glo 72 h): -0.199
remaining NAD [9]: 10 nM (inactive)
